In PubChem BioAssay AID1159569 (Broad Institute, 2015):
Entries with a potency or affinity are not part of this list. Inconclusive results are not listed. Calls of active or inactive are those of the source. How the calls were made is not given here.

Assay: HepG2 cell cytotoxicity, dose response, cytotoxicity control, plate reader, dry powder samples (AID 1159569)
Settings: HepG2 cytotoxicity counterscreen; series mostly up to 50 µM

In the case of `OC[C@H]1Nc2ccc(C#Cc3cccnc3)cc2[C@H]2NCC[C@H]21`, the outcome is reported as “inactive”.
